Records with an inconclusive call do not appear. Calls of active or inactive are those of the source. Calls come from the whole dose curve; as a rule, active = well fitted activation curve with a large enough effect; inconclusive = small, poorly fitted or top-dose-only effect; inactive = no such curve, though single readings can be large or run the other way.
Potency is the fitted concentration of half-maximal effect.

The nature of the assay: qHTS Assay for Agonists of the Relaxin Receptor RXFP1: V1B Hit Validation.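 For activation: cAMP accumulation with PDE4 inhibitor Ro 20-1724 present during compound exposure.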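 Note: counter-screen in HEK293 cells expressing V1B rather than RXFP1 for selectivity; nearly all actives have a fitted effect of over 65% in size.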 The conditions noted are these: HEK293 V1B cells, cAMP TR-FRET, 30 min; series mostly up to 115 µM. The method, boiled down:
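cAMP accumulation, read by TR-FRET competition after lysis, in V1B-expressing HEK293 cells given compound for 30 min at 37C with Ro 20174 present. Responses scaled between buffer basal and 29 nM porcine relaxin; Hill-equation EC50.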
On to `COc1ccc(CN2C(=O)c3cccnc3C2=O)cc1S(=O)(=O)NC1CCCCC1`, for which the Potency is 34.6 µM (active). For `O=C(O)c1ccc(N2C(=O)c3cccc4c(C(=O)O)ccc(c34)C2=O)cc1` the value was 47.3 µM (active); for `COc1ccc(-n2nnc3c(=O)n(CC(=O)NCC4CCCO4)cnc32)cc1` (stereo not drawn), 9.74 µM (active). For `CCOC(=O)CCCCC(=O)c1[nH]c(=O)[nH]c1CSc1nnc2c3cc(Br)ccc3n(C)c2n1` the value was 10.9 µM (active). The value for `Cc1ccccc1OCC(=O)Nc1sc(C(=O)Nc2cccc(C)c2C)c(C)c1C#N` was 6.15 µM (active). Regarding `Cc1cc(C)nc(NS(=O)(=O)c2ccc(N3C(=O)c4ccccc4C3=O)cc2)n1`, the Potency was 29.8 µM (active). The value for `O=C(Nc1cccc(C(F)(F)F)c1)c1ccccc1NC(=O)C1CCCCC1` was “inactive”.

For the compound `O=C(Nc1ccccc1C(=O)N1CCNCC1)c1ccco1`, the Potency result was “inactive”.

The values above are taken from PubChem BioAssay AID492948 (National Center for Advancing Translational Sciences (NCATS), 2010).
